Measurements from PubChem BioAssay AID1159580 (chemical genetic matrix, 2015).
Where “and” joins values, the source holds several entries; their conditions need not be identical. Identical values can stand only once. The whole screen tested about 5,500 compounds, of which about 2,000 (36%) were called active. Roughly 18% stayed inconclusive and do not appear here. Rule as the data show it: active = normalized growth mostly below about 0.91 (no sharp cut-off); inconclusive = no clear call, values can overlap the other calls; inactive = mostly above about 0.92. Some of the results follow.

Test: chemical genetic growth profiling, strain panel (AID 1159580);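 also: tested at 20 µM; growth read once vehicle control cultures reached saturation at 30 °C; 1 = growth at the plate median or of vehicle wells; lower values mean less growth of the strain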
Details: S. cerevisiae deletion strains, growth OD

Measured: normalized growth

COc1ccc(-c2cc(=O)c3cc(OC)ccc3o2)cc1
inactive: locus YAL013W, strain DEP1, hits give low values 0.982 | locus YAL021C, strain ccr4, hits give low values 0.964 | locus YAL026C, strain drs2, hits give low values 0.922 | locus YBL061C, strain skt5, hits give low values 0.937 | locus YBR021W, strain FUR4, hits give low values 0.908 | locus YBR023C, strain chs3, hits give low values 0.916 | locus YBR171W, strain sec66, hits give low values 0.95 | locus YBR229C, strain ROT2, hits give low values 0.999 | locus YBR231C, strain swc5, hits give low values 0.939 | locus YBR279W, strain paf1, hits give low values 0.944 | locus YCL016C, strain dcc1, hits give low values 0.944 | locus YCL029C, strain bik1, hits give low values 0.987 | locus YCL061C, strain MRC1, hits give low values 0.96 | locus YCL069W, strain vba3, hits give low values 0.945 | locus YCR088W, strain abp1, hits give low values 0.94 | locus YDL005C, strain med2, hits give low values 0.949 | locus YDL035C, strain GPR1, hits give low values 0.977 | locus YDL040C, strain nat1, hits give low values 0.95 | locus YDL074C, strain BRE1, hits give low values 0.918 | locus YDL101C, strain DUN1, hits give low values 0.983 | locus YDL134C, strain PPH21, hits give low values 1.04 | locus YDL185W, strain tfp1, hits give low values 0.946 | locus YDL192W, strain arf1, hits give low values 0.978 | locus YDR001C, strain nth1, hits give low values 0.942 | locus YDR069C, strain doa4, hits give low values 0.948 | locus YDR101C, strain arx1, hits give low values 0.946 | locus YDR137W, strain rgp1, hits give low values 0.883 | locus YDR150W, strain NUM1, hits give low values 0.983 | locus YDR159W, strain sac3, hits give low values 0.925 | locus YDR162C, strain NBP2, hits give low values 1.01 | locus YDR195W, strain ref2 1.04 | locus YDR297W, strain sur2, hits give low values 0.955 | locus YDR318W, strain mcm21, hits give low values 1.02 | locus YDR334W, strain swr1, hits give low values 0.931 | locus YDR335W, strain msn5, hits give low values 0.962 | locus YDR388W, hits give low values 1 | locus YDR502C, strain sam2, hits give low values 0.968 | locus YEL003W, strain gim4, hits give low values 0.956 | locus YEL061C, strain CIN8 (second series), hits give low values 0.93 | locus YEL061C, strain CIN8, hits give low values 1.01 | locus YER015W, strain faa2, hits give low values 0.969 | locus YER016W, strain bim1, hits give low values 0.954 | locus YER110C, hits give low values 0.974 | locus YER111C, strain swi4, hits give low values 0.943 | locus YER155C, strain BEM2, hits give low values 0.985 | locus YER167W, strain BCK2, hits give low values 0.997 | locus YFR010W, strain ubp6, hits give low values 0.906 | locus YGL078C, strain dbp3, hits give low values 0.995 | locus YGL086W, strain mad1, hits give low values 0.938 | locus YGL167C, strain pmr1, hits give low values 0.924 | locus YGL173C, strain kem1, hits give low values 0.947 | locus YGL227W, strain vid30, hits give low values 0.947 | locus YGL240W, strain doc1, hits give low values 0.892 | locus YGL248W, strain PDE1, hits give low values 1.01 | locus YGR078C, strain PAC10, hits give low values 0.988 | locus YGR135W, strain pre9, hits give low values 1.01 | locus YGR229C, strain SMI1, hits give low values 0.961 | locus YGR252W, strain gcn5, hits give low values 1.04 | locus YHR013C, strain ard1, hits give low values 0.972 | locus YHR027C, strain rpn1, hits give low values 0.949 | locus YHR030C, strain SLT2, hits give low values 0.998 and 0.956 | locus YHR079C, strain IRE1 (second series), hits give low values 0.997 | locus YHR079C, strain IRE1, hits give low values 0.928 | locus YHR094C, strain hxt1, hits give low values 1.01 | locus YHR129C, strain ARP1, hits give low values 0.985 | locus YHR200W, strain rpn10, hits give low values 0.985 | locus YIL066C, strain RNR3, hits give low values 0.999 | locus YIL073C, strain SPO22, hits give low values 0.973 | locus YIL125W, strain kgd1, hits give low values 0.99 | locus YIR030C, strain dcg1, hits give low values 1.01 | locus YJL092W, strain hpr5, hits give low values 0.948 | locus YJL095W, strain BCK1 (second series), hits give low values 0.95 | locus YJL095W, strain BCK1, hits give low values 0.96 and 0.964 | locus YJL115W, strain asf1, hits give low values 0.936 | locus YJL129C, strain trk1, hits give low values 0.937 | locus YJL134W, strain LCB3, hits give low values 0.996 | locus YJL154C, strain vps35, hits give low values 0.942 | locus YJL166W, strain qcr8, hits give low values 0.913 | locus YJL168C, strain set2, hits give low values 1 | locus YJL187C, strain SWE1 (second series), hits give low values 0.972 | locus YJL187C, strain SWE1, hits give low values 0.948 | locus YJR043C, strain POL32, hits give low values 0.966 | locus YJR066W, strain TOR1, hits give low values 0.893 | locus YKL009W, strain mrt4, hits give low values 0.925 | locus YKL068W, hits give low values 1 | locus YKL085W, strain MDH1 (second series), hits give low values 0.997 | locus YKL085W, strain MDH1, hits give low values 0.997 | locus YKL160W, strain elf1, hits give low values 0.939 | locus YKL190W, strain CNB1, hits give low values 1 | locus YKR001C, strain vps1, hits give low values 0.93 | locus YKR026C, strain gcn3, hits give low values 0.942 | locus YKR091W, strain srl3, hits give low values 0.96 | locus YLL001W, strain dnm1, hits give low values 0.931 | locus YLL041C, strain sdh2, hits give low values 0.96 | locus YLR027C, strain aat2, hits give low values 0.925 | locus YLR039C, strain RIC1, hits give low values 1.01 | locus YLR058C, strain SHM2, hits give low values 0.99 | locus YLR102C, strain apc9, hits give low values 0.975 | locus YLR113W, strain HOG1, hits give low values 0.981 | locus YLR221C, strain rsa3, hits give low values 0.947 | locus YLR258W, strain gsy2, hits give low values 0.934 | locus YLR262C, strain YPT6 (second series), hits give low values 0.902 | locus YLR262C, strain YPT6, hits give low values 1.06 | locus YLR268W, strain sec22, hits give low values 0.965 | locus YLR330W, strain CHS5, hits give low values 0.925 | locus YLR342W, strain FKS1 (second series), hits give low values 0.975 | locus YLR342W, strain FKS1, hits give low values 0.94 | locus YLR357W, strain rsc2, hits give low values 0.88 | locus YLR370C, strain arc18, hits give low values 0.941 | locus YLR371W, strain rom2, hits give low values 0.965 | locus YLR384C, strain iki3, hits give low values 0.944 | locus YLR418C, strain cdc73, hits give low values 0.943 | locus YML016C, strain PPZ1, hits give low values 0.991 | locus YML032C, strain rad52, hits give low values 0.997 | locus YML120C, strain ndi1, hits give low values 0.946 | locus YML124C, strain tub3, hits give low values 1.01 | locus YMR058W, strain fet3, hits give low values 0.928 | locus YMR078C, strain ctf18, hits give low values 0.982 | locus YMR125W, strain sto1, hits give low values 0.927 | locus YMR129W, hits give low values 0.949 | locus YMR205C, strain PFK2, hits give low values 0.898 | locus YMR223W, strain ubp8, hits give low values 1.02 | locus YMR231W, strain pep5, hits give low values 0.974 | locus YMR307W, strain GAS1, hits give low values 1.06 | locus YNL067W, strain RPL9B, hits give low values 0.99 | locus YNL183C, strain NPR1, hits give low values 0.885 | locus YNL209W, strain ssb2, hits give low values 0.956 | locus YNL233W, strain BNI4, hits give low values 0.914 | locus YNL248C, strain rpa49, hits give low values 0.95 | locus YNL250W, strain rad50, hits give low values 0.957 | locus YNL271C, strain bni1, hits give low values 1.02 | locus YNL298W, strain CLA4, hits give low values 0.995 | locus YNL307C, strain MCK1, hits give low values 0.987 | locus YNL322C, strain KRE1 (second series), hits give low values 0.948 | locus YNL322C, strain KRE1, hits give low values 1 | locus YNR049C, strain mso1, hits give low values 0.937 | locus YNR052C, strain pop2, hits give low values 1.02 | locus YOL012C, strain htz1 1.07 | locus YOL147C, strain pex11, hits give low values 0.997 | locus YOR001W, strain rrp6, hits give low values 0.95 | locus YOR061W, strain CKA2, hits give low values 1.01 | locus YOR069W, strain VPS5, hits give low values 0.99 | locus YOR070C, strain gyp1, hits give low values 0.941 | locus YOR080W, strain dia2, hits give low values 0.961 | locus YOR083W, strain WHI5, hits give low values 0.954 | locus YOR106W, strain vam3, hits give low values 0.905 | locus YOR136W, strain idh2, hits give low values 0.988 | locus YOR144C, strain elg1, hits give low values 0.997 | locus YOR184W, strain ser1, hits give low values 0.979 | locus YOR231W, strain MKK1, hits give low values 0.952 | locus YOR265W, strain rbl2, hits give low values 0.949 | locus YOR316C, strain cot1, hits give low values 0.996 | locus YPL051W, strain arl3, hits give low values 0.945 | locus YPL055C, strain LGE1, hits give low values 0.934 | locus YPL078C, strain atp4, hits give low values 0.922 | locus YPL106C, strain sse1, hits give low values 0.873 | locus YPL240C, strain hsp82, hits give low values 0.972 | locus YPL241C, strain CIN2, hits give low values 0.997 | locus YPL256C, strain CLN2, hits give low values 0.962 | locus YPR119W, strain clb2, hits give low values 1 | locus YPR141C, strain kar3, hits give low values 1.02 | locus YPR163C, strain tif3, hits give low values 1 | locus YPR167C, strain met16, hits give low values 1.02 | strain wtn01, hits give low values 0.944
active: locus YAL030W, strain snc1, hits give low values 0.928 | locus YBR009C, strain hhf1, hits give low values 0.902 | locus YCL011C, strain gbp2, hits give low values 0.887 | locus YDR392W, strain spt3, hits give low values 0.571 | locus YEL037C, strain rad23, hits give low values 0.921 | locus YER155C, strain BEM2 (second series), hits give low values 0.771 | locus YGL253W, strain hxk2, hits give low values 0.894 | locus YHR142W, strain chs7, hits give low values 0.84 | locus YJL164C, strain tpk1, hits give low values 0.912 | locus YLL026W, hits give low values 0.926 | locus YLR320W, strain mms22, hits give low values 0.869 | locus YNL071W, strain lat1, hits give low values 0.831 | locus YOR270C, strain vph1, hits give low values 0.676 | locus YOR290C, strain snf2, hits give low values 0.849
